Hit rate of the full screen: of about 2,300 compounds, about 430 (19%) were called active.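 The calls were made as follows: active = remaining agonist calcium response no higher than 100% minus 3 SD of agonist-only control wells, with starting fluorescence near control levels; inactive = the rest.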 The list is a sample of the results.

Sequence of Mas-related G-protein coupled receptor member X1 (Homo sapiens) (Q96LB2 whole entry, looked up): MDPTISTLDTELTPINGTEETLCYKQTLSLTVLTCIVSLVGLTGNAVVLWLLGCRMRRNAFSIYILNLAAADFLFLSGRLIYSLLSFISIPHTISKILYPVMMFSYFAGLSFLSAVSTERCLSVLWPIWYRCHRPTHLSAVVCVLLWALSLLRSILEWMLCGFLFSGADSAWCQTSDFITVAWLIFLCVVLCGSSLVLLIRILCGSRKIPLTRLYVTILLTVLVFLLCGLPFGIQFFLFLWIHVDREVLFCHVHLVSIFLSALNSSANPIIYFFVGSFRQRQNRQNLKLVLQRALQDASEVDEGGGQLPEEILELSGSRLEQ

The test addresses Mas-related G-protein coupled receptor member X1 (Homo sapiens) (UniProt Q96LB2). Put plainly: MrgX1 receptor antagonists, duplicate retest, confirmation, HEK293 cells, Fluo-4 calcium flux (AID 602420). To be noted: MrgX1-HEK293, BAM8-22 calcium flux, at 10 µM; stronger effect = lower value.
Turning to `Cc1cc(Br)ccc1NC(=O)c1cnc(N2CCN(c3ccccn3)CC2)c2ccccc12`, the remaining BAM8-22 calcium response % of control (stronger effect = lower value) was 72.4% (active).
To `COCCNC(=O)Nc1ccc2nc(-c3ccco3)c(-c3ccco3)nc2c1` belongs “inactive”; to `O=C(Nc1ccccc1Cl)N1CCN(c2ccc3nncn3n2)CC1`, “inactive”; to `O=C(CN1CCN(c2ccccn2)CC1)NC1CCCCC1`, “inactive”.
Under `COc1cccc(CCNC(=O)COc2cccc3c2OC(C)(C)C3)c1` stands “inactive”.
Under `CCC(C)c1ccccc1N1CC(C(=O)N2CCN(S(=O)(=O)c3ccc(F)cc3)CC2)CC1=O` (stereo not drawn) stands 84.2% (active).
For `FC(F)(F)c1cc(-c2cccs2)nc(NCc2ccco2)n1`, the remaining BAM8-22 calcium response % of control (stronger effect = lower value) result was “inactive”.
To `O=C1CCCN1CCCNC(=S)Nc1ccc(F)c(Cl)c1` belongs 67.5% (active); to `CCCCC(=O)Nc1ccc2c(c1)C(=O)NC2=O`, “inactive”; to `COCc1nnc(NC(=O)c2ccc3c(c2)OCO3)s1`, “inactive”.
Under `CCN(C(=O)CSc1nnc2ccccn12)C1CCS(=O)(=O)C1` (stereo not drawn) stands “inactive”.
Under `O=C(CN1CCN(c2ccc(Cl)cc2)CC1)N1CCCC1` stands “inactive”; under `Cc1ccc(Nc2nc(-c3ccc(O)cc3O)cs2)nc1`, 82.3% (active).
Turning to `CC(Oc1ccc(F)cc1)C(=O)Nc1ccccc1C(=O)NC1CC1` (stereo not drawn), the remaining BAM8-22 calcium response % of control (stronger effect = lower value) result was “inactive”.
To `CCOc1ccccc1C1CC(c2ccc(Cl)cc2)Nc2nc(N)nn21` (stereo not drawn) belongs “inactive”; to `CCOC(=O)c1c(C)[nH]c(=S)c(C#N)c1-c1ccccc1`, “inactive”; to `O=C(Nc1ccc(Br)cc1F)C1CC(=O)N(C2CCCCC2)C1` (stereo not drawn), “inactive”.
To `CC(=O)Nc1ccc(OC(=O)COc2ccc(Br)cc2)cc1` belongs “inactive”.
To `COC(=O)c1sccc1NS(=O)(=O)c1ccc(F)cc1F` belongs 80% (active); to `O=C(Cn1c(-c2cncs2)nc2ccccc21)NC1CCCC1`, “inactive”.
With `Cc1nc(N2CCN(c3ccccn3)CC2)c2c(C)c(C(=O)Nc3ccc(F)c(Cl)c3)sc2n1`, the remaining BAM8-22 calcium response % of control (stronger effect = lower value) was 70.4% (active).
To `CCN(CC)CC(=O)Nc1nn(-c2ccccc2)nc1C(N)=O` belongs “inactive”.
To `COc1cc2c(cc1O)C(SC)=NC(C)(C)C2` belongs 85.2% (active).
Under `COc1ccc(-n2c(SCC(=O)NCc3ccco3)nnc2-c2c[nH]c3ccccc23)cc1` stands “inactive”; under `COc1cc(CCC(=O)Nc2ccncc2Cl)cc(OC)c1OC`, “inactive”; under `COc1ccc(C(=O)Nc2c(N)nc(SCC(=O)N3CCC(C)CC3)[nH]c2=O)cc1OC`, 83.1% (active).
`Cc1cccc(-n2c(Cc3cc(=O)[nH]c(=O)[nH]3)nnc2SC(C)C)c1`: the remaining BAM8-22 calcium response % of control (stronger effect = lower value) entry is “inactive”.
Under `Cc1cc(Nc2cc(N3CCN(C)CC3)nc(Sc3ccc(NC(=O)C4CC4)cc3)n2)n[nH]1` stands 84% (active).
To `CCOC(=O)c1c(NC(=O)CNC2CCCc3ccccc32)sc(C(N)=O)c1C` (stereo not drawn) belongs “inactive”.
Consider `C=CCNC(=O)c1cc(-c2ccccc2O)on1`, for which the remaining BAM8-22 calcium response % of control (stronger effect = lower value) was 84.3% (active).
Under `Cc1nccn1CCC1CCCCN1C(=O)CCc1nnc(-c2ccsc2)o1` (stereo not drawn) stands “inactive”; under `Cc1cc(=O)oc2cc(NC(=O)C3CC(=O)N(Cc4ccccc4)C3)ccc12` (stereo not drawn), “inactive”.
To `COc1ccc(S(=O)(=O)N2CCN(C(=O)NC3CCCCC3)CC2)cc1` belongs “inactive”; to `CCOC1CCCCC1NS(=O)(=O)c1ccc(Cl)cc1` (stereo not drawn), “inactive”.
Under `C=CCOc1cccc(C2C(C(=O)c3ccc(C)o3)=C(O)C(=O)N2c2nnc(C)s2)c1` (stereo not drawn) stands 63.9% (active); under `c1ccc(-c2[nH]ncc2-c2nc3ccccc3[nH]2)cc1`, “inactive”.
Turning to `Cc1cc(C)cc(NC(=S)NCCc2c[nH]c3ccccc23)c1`, the remaining BAM8-22 calcium response % of control (stronger effect = lower value) entry was “inactive”.
In the case of `CC1CCN(S(=O)(=O)c2nnc(NC(=O)COc3ccccc3F)s2)CC1`, the remaining BAM8-22 calcium response % of control (stronger effect = lower value) entry is “inactive”.
Take `COc1ccccc1Oc1nc(-c2cccnc2)nc2ccccc12`: the remaining BAM8-22 calcium response % of control (stronger effect = lower value) entry was “inactive”.
To `O=C(c1ccc(O)cc1)c1ccc(C(=O)O)c(C(=O)O)c1` belongs “inactive”; to `O=C(O)CSC(NC(=O)c1cccnc1)(C(F)(F)F)C(F)(F)F`, “inactive”; to `COc1ccc(C(=O)NC2CCCc3c2cnn3-c2cccc(C)c2C)c(OC)n1` (stereo not drawn), 28.5% (active).
To `COc1ccc(S(=O)(=O)N2CCOCC2)c(C)c1C` belongs “inactive”; to `COC(=O)c1c(NC(=O)c2c(Cl)cnn2C)sc(C)c1C`, “inactive”; to `Cc1ccc(C(C(=O)NC2CCCCC2)N(C(=O)c2csnn2)C2CC2)o1` (stereo not drawn), “inactive”.
Under `O=C(CSc1ncccn1)NC(=O)NCc1ccccc1` stands “inactive”.
As for `O=C(COC(=O)C1CCN(S(=O)(=O)c2ccc3c(c2)OCCO3)CC1)Nc1ccccc1OC(F)F`, the remaining BAM8-22 calcium response % of control (stronger effect = lower value) result was “inactive”.
Under `CCSc1nsc(NC(=O)Nc2cccc(C(C)=O)c2)n1` stands “inactive”.
To `CCOC(=O)c1c(NC(=O)CSc2cn(CC)c3ccccc23)sc2c1CCC2` belongs 85% (active).
Under `O=C(CSc1nncn1-c1cccnc1)N1CCOCC1` stands “inactive”; under `O=C1CCCc2c1nc(-c1cccc(Cl)c1)n2O`, “inactive”.
As for `Cc1ccc(C(=O)COC(=O)CCN2C(=O)C3C4CC(C(Br)C4Br)C3C2=O)cc1` (stereo not drawn), the remaining BAM8-22 calcium response % of control (stronger effect = lower value) result was “inactive”.
To `C(=N\n1cnnc1)/c1cccnc1` belongs “inactive”; to `O=C(NC1CCCCC1)C1c2ccccc2C(=O)N1Cc1ccco1` (stereo not drawn), “inactive”; to `O=C(c1cccs1)C1C(c2ccc(Br)cc2)NC(=S)NC1(O)C(F)(F)F` (stereo not drawn), “inactive”.
To `O=C(C1CCN(S(=O)(=O)c2cnc[nH]2)CC1)N1CCN(Cc2ccc3c(c2)OCO3)CC1` belongs “inactive”.
Consider `CCc1ccc2nc3sc(C(=O)Nc4nnc(CC)s4)c(N)c3cc2c1`, for which the remaining BAM8-22 calcium response % of control (stronger effect = lower value) result was “inactive”.
Under `Clc1ccc(C=NC23CN4CN(CN(C4)C2)C3)cc1` stands “inactive”.

Values taken from PubChem BioAssay AID602420 (Johns Hopkins Ion Channel Center, 2012).
